KB-V1 MDR tox = KB-V1 MDR subline cytotoxicity. KB-V1 MDR cells viability, CellTiter-Glo, 72 h. Potency, µM (titrated, usually from 46.1 µM), actives largely listed as cytotoxic. 3.4% of 400,000 active; further: nearly all actives have a fitted effect of over 60% in size
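Cells of the MDR subline KB-V1 are plated, dosed with compound at multiple concentrations, and incubated 72 h at 37 degrees C; CellTiter-Glo is then added and luminescence read after 10 min.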
HT1080 IDH1KD tx = HT-1080 IDH1 knockdown cell toxicity (counter line). HT-1080 IDH1 knockdown viability, ATP luminescence, 48 h. Potency, µM (titrated, usually from 46.1 µM), actives largely listed as cytotoxic. 2% of 360,000 active. AID 686971
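Assay cells: HT-1080 with IDH1 knockdown, 750 per well, RPMI/5% FBS. Exposure: 48 h at 37 °C following 2 h pre-incubation. Read: CellTiter-Glo luminescence; fitted concentration-response, curve class assigned.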
TDP1 cell CPT = DT40-hTDP1 cell growth loss with CPT | chicken DT40 Tdp1-/-;hTDP1 cells + 20 nM CPT, ATP luminescence, 48 h | Potency, µM (series often up to 46.2 µM), most hits filed as inhibitors | 12% of 420,000 active | AID 686979; further: nearly all actives have a fitted effect of over 55% in size
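Chicken DT40 Tdp1-/- cells complemented with human TDP1, 400 cells/well, exposed to compounds plus 20 nM camptothecin for at least 48 h at 37 C; viability read as ATP content by CellTiter-Glo luminescence.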
HT1080NT lethal = kills 2HG-producing HT-1080-NT fibrosarcoma cells | Potency, µM (highest dose often 46.1 µM), usual class: cytotoxic | 1.6% of 360,000 active | AID 686970 | HT-1080-NT fibrosarcoma viability, CellTiter-Glo ATP luminescence, 48 h;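 further: NT is the 2HG producing partner of a matched IDH1 knockdown line; nearly all actives have a fitted effect of over 55% in size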
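HT-1080-NT fibrosarcoma cells (2HG-overproducing), 750 cells/well in RPMI with 5% FBS, dosed after 2 h and incubated 48 h at 37C. CellTiter-Glo luminescence normalized to DMSO and no-cell wells; concentration-response curves fitted and classed.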
TDP1 cell noCPT = qHTS for Inhibitors of human tyrosyl-DNA phosphodiesterase 1 (TDP1): qHTS in cells in absence of CPT. AID 686978, 2013. Potency, µM (highest dose often 46.2 µM), actives largely listed as inhibitors. DT40 Tdp1-/- hTDP1 cells, no CPT, ATP luminescence, 48 h. 15% of 420,000 active; further: nearly all actives have a fitted effect of over 55% in size
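Stably hTDP1-transfected Tdp1-null chicken DT40 cells were treated with library compounds minus camptothecin and grown for at least 48 hr at 37 °C, after which cellular ATP was quantified by luminescence.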
KB-3-1 tox = kills parental KB-3-1 adenocarcinoma cells; KB-3-1 viability, CellTiter-Glo ATP luminescence, 72 h; 1.4% of 400,000 active; AID 1347075; Potency, µM (top dose mostly 46.1 µM), usual class: cytotoxic; further: nearly all actives have a fitted effect of over 60% in size
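Parental KB-3-1 adenocarcinoma cells in phenol-red-free DMEM with 10% FBS were pin-treated with compounds at several concentrations, incubated 72 h at 37 °C, and viability read by CellTiter-Glo luminescence; concentration-effect curves were fitted after normalization.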
Of the large screens only hits and unclear results are named; the others gave an inactive call. The list is not random: actives were taken first. Their share in the collection is about 19%. The call rests on the fitted dose curve; in most records, active means well fitted curve in the direction sought with a large enough effect; inconclusive means small, poorly fitted or top-dose-only effect, or another doubt; inactive means no such curve, though single readings can be large; an effect the other way counts as inactive or inconclusive.

Cc1ccc2c(=O)n3c(nc2c1)C(Cc1ccccc1)NC(=O)c1cc2ccccc2cc1-3 (configuration not stated)	KB-V1 MDR tox inconclusive, HT1080 IDH1KD tx 5.8µM, TDP1 cell CPT inconclusive, HT1080NT lethal 6.51µM, TDP1 cell noCPT inconclusive, KB-3-1 tox 11.6µM
O=C(C=Cc1ccccc1)CC(c1ccccc1)N1CCOCC1 (configuration not stated)	HT1080 IDH1KD tx inconclusive, TDP1 cell CPT 4.11µM, HT1080NT lethal 4.11µM, TDP1 cell noCPT 3.26µM, KB-3-1 tox inconclusive
COCc1c(C(=O)Nc2ccc(C)c(S(=O)(=O)N3CCOCC3)c2)oc2ccccc12	KB-V1 MDR tox 4.61µM, TDP1 cell CPT inconclusive, TDP1 cell noCPT inconclusive, KB-3-1 tox inconclusive
COc1ccc(C(C(=O)NC2CCCCC2)N(C(=O)c2sc(C)nc2C)c2ccc(C(C)=O)cc2)cc1 (configuration not stated)	HT1080NT lethal inconclusive
CSc1ccc(Cn2c(C)c(C(=O)NCCC#N)sc2=O)cc1	KB-V1 MDR tox 15µM, HT1080 IDH1KD tx inconclusive, KB-3-1 tox inconclusive
Cc1ccc(NC(=O)CSc2nc3ccc(NC(=O)c4cccs4)cc3s2)cc1	TDP1 cell noCPT inconclusive (no result: HT1080 IDH1KD tx, HT1080NT lethal)
CC(=O)c1c(C)[nH]c(C(=O)CSc2ncnc3sc(-c4ccccc4)cc23)c1C	KB-V1 MDR tox 7.31µM, HT1080 IDH1KD tx inconclusive, TDP1 cell CPT 9.2µM, TDP1 cell noCPT inconclusive
Cc1ccc(/C=N/N=C/c2ccc(C)s2)s1	KB-V1 MDR tox inconclusive, TDP1 cell CPT inconclusive, TDP1 cell noCPT inconclusive
O=C(O)c1cccc2c1C(=O)c1ccc(Cl)cc1S2(=O)=O	none
COc1ccc(CN2C(=O)c3ccccc3C2C(=O)NC2CCC(C)CC2)c(OC)c1 (configuration not stated)	KB-V1 MDR tox inconclusive
CCOc1ccc(Nc2nc3c(c(=O)[nH]2)CCCC3)cc1	KB-V1 MDR tox 18µM
COc1ccc(C(CNC(=O)c2ccc(-c3cccc(C(F)(F)F)c3)o2)N2CCOCC2)cc1 (configuration not stated)	TDP1 cell CPT inconclusive, TDP1 cell noCPT 21µM
CCc1cccc(C)c1NC(=O)C1CCCN1C(=O)NCc1ccccc1 (configuration not stated)	none
CN(Cc1ccccc1)C(=O)COC(=O)c1ccc(Cl)cc1N	TDP1 cell CPT 10µM, TDP1 cell noCPT inconclusive
COc1ccc(OC)c(N2C(=NC(=O)C3CCCCC3)SC3CS(=O)(=O)CC32)c1 (configuration not stated)	none
COc1ccccc1N1CCN(C(=O)c2ccc3[nH]c4c(c3c2)CCCC4)CC1	TDP1 cell CPT inconclusive, HT1080NT lethal inconclusive, TDP1 cell noCPT inconclusive
CC(C)(C)c1ccc(C(=O)CSc2nc3ccccc3c(=O)[nH]2)cc1	TDP1 cell CPT 2.8µM, TDP1 cell noCPT 2.8µM
CN(CC1CCCO1)S(=O)(=O)c1ccc(C(=O)Nc2nccs2)cc1 (configuration not stated)	KB-V1 MDR tox 18µM, TDP1 cell noCPT inconclusive
CCNS(=O)(=O)c1ccc2nc(NC(=O)/C=C/c3cc(OC)c(OC)c(OC)c3)sc2c1	TDP1 cell noCPT inconclusive
COc1ccc(-c2ccc3c(c2)S(=O)(=O)c2cccc(C(=O)O)c2C3=O)cc1OC	none
O=C(O)/C=C/c1ccccc1Oc1ccc(Cl)cc1Cl	none
COCc1c(C(=O)N2CCN(Cc3c(F)cccc3Cl)CC2)oc2ccccc12	TDP1 cell CPT inconclusive, TDP1 cell noCPT 21µM
CCOc1ccccc1Nc1nnc(SCC(=O)Nc2nc(-c3ccc(OC)cc3)cs2)s1	none
Cc1ccc(NC(=O)Cn2cc(S(=O)(=O)Cc3cccc(Cl)c3)c3ccccc32)cc1C	TDP1 cell CPT inconclusive, TDP1 cell noCPT inconclusive (no result: HT1080 IDH1KD tx, HT1080NT lethal)
COc1cc(=O)n2c(c1C(=O)NC(C)c1ccco1)CCN(Cc1ccccc1C(F)(F)F)CC2 (configuration not stated)	TDP1 cell noCPT inconclusive (no result: KB-V1 MDR tox, HT1080 IDH1KD tx, HT1080NT lethal, KB-3-1 tox)
CC(=O)COc1cccc2ccc(/C=C/c3ccc(Br)s3)nc12	TDP1 cell CPT 21µM, TDP1 cell noCPT inconclusive
O=c1[nH]c(Nc2nc3ccccc3o2)nc2c1CCCC2	KB-V1 MDR tox inconclusive, HT1080 IDH1KD tx 4µM, TDP1 cell CPT 2.9µM, HT1080NT lethal 2.2µM, TDP1 cell noCPT 4.1µM

Screening results deposited in PubChem BioAssay by National Center for Advancing Translational Sciences (NCATS).
